Hits are enriched below; roughly 4.7% of the tested compounds scored in any of these assays.
D1 PAM – Potentiators of Human D1 Dopamine Receptor: qHTS | HEK293 TREx D1 cells, calcium flux, dopamine EC20 potentiation | potentiation, % at 10 µM | 0.036% of 360,000 active | AID 504651, 2011; in the data active means potentiation above about 30%; further: 0% is about no effect
Target sequence (P21728 whole entry, looked up): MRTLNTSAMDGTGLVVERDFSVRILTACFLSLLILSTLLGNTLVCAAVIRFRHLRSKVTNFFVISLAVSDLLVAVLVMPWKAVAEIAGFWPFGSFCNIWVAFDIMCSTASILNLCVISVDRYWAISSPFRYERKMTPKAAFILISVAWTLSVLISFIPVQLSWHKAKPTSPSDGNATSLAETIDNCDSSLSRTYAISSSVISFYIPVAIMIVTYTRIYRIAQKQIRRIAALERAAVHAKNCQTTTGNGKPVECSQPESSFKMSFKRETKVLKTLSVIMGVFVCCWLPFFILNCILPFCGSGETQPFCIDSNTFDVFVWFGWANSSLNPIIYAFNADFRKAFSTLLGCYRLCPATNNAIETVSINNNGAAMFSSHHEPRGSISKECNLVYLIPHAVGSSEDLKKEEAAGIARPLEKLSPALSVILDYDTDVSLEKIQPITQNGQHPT
D1 agonist – Allosteric Agonists of the Human D1 Dopamine Receptor: qHTS; D(1A) dopamine receptor (Homo sapiens), P21728; HEK293 T-REx D1 cells, calcium flux, agonist mode; activation, % at 2 µM; 1% of 360,000 active; further: 0% is about no effect
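Inducible HEK293 T-REx D1 cells, force-coupled to calcium signalling, were plated at 4000 cells/well with tetracycline and held overnight at 30 C. After no-wash calcium dye loading, compound-evoked calcium rise over 180 s flagged agonists.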
TRHR agonist – qHTS for Small Molecule Agonists and Allosteric Enhancers of Human TRH Receptor: Primary Screen for Agonists. Thyrotropin-releasing hormone receptor (Homo sapiens), P34981. TRHR cells, calcium flux fluo-8, FDSS agonist mode. activation, % at 2 µM. 0.18% of 360,000 active. AID 493084, 2011; further: 0% is about no effect
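Agonist-mode FDSS calcium read (Ex 480/Em 530, 1 s cycles) in 1536-well TRHR cells with fluo-8 dye, after 10-cycle baseline and 23 nL compound addition; TRH at EC20 (10 nM final) added afterwards for the enhancer phase.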
D1 antag – Antagonist of Human D 1 Dopamine Receptor: qHTS; HEK293 TREx D1 cells, calcium flux, dopamine EC80; hits give low values; activity change, negative = inhibition, % at 10 µM; 3.2% of 360,000 active; AID 504652, 2011; in the data active means activity change below about -30%; further: on the % scale 0 is the no-effect control and ±100 the full control effect
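Tetracycline-induced HEK293 T-REx cells with force-coupled D1 receptor were loaded with a no-wash calcium dye. Compound was added after a 10 s baseline and read kinetically for 180 s; EC80 dopamine was then added and calcium flux followed another 180 s.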
TRHR PAM – qHTS for Small Molecule Agonists and Allosteric Enhancers of Human TRH Receptor: Primary Screen for Enhancers. Thyrotropin-releasing hormone receptor (Homo sapiens), P34981. TRHR cells, fluo-8 calcium fluorescence, EC20 TRH enhancement. enhancement, % at 2 µM. 0.66% of 360,000 active. AID 493056, 2011; in the data active means enhancement above about 30%; further: 0% is about no effect
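Enhancer read-out: after compound pinning and an initial kinetic agonist-mode read, an EC20 of TRH (10 nM final) was injected and fluo-8 calcium signal (Ex 480/Em 530) followed at 1 s/cycle for 100 cycles in TRHR-expressing cells.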
The depositor's hits bear a star; . = no result given. Unless noted, no stated cut-off is given here; in the data, active means activation above about 30%; inactive means the rest.

SMILES | D1 PAM | D1 agonist | TRHR agonist | D1 antag | TRHR PAM
CCc1nnc(NS(=O)(=O)c2ccc(NC(=S)NC(=O)/C=C/c3ccc(OC)cc3)cc2)s1 | -3 | 4 | 0 | -30* | 7
COc1ccc(NC(=O)C2=CC(c3ccc(C)cc3)=NS(=O)(=O)N2C)cc1OC | -2 | 1 | 0 | -10 | 1
C=Cc1ccc(Cn2c(C)c(CNCCc3ccc(OCC)cc3)c(C(=O)O)c2C)cc1 | -2 | -2 | 0 | 2 | -2
Cc1cc(C)c(C(=O)N(C)CC2CCCN(CCc3ccccc3F)C2)o1 (stereo not drawn) | -2 | 1 | 0 | -67* | -2
O=S(=O)(Nc1cc(F)ccc1F)c1ccc2[nH]c3c(c2c1)CCCC3 | 0 | 0 | 0 | 12 | 12
CNC(=S)SCCOc1ccccc1 | -2 | 4 | 0 | -20 | 2
Cc1ccc(Sc2ncnc3onc(C)c23)c(C)c1 | -3 | -3 | -1 | . | 1
NS(=O)(=O)c1ccc(CCNC(=O)C2CCN(S(=O)(=O)c3ccccc3)CC2)cc1 | -8 | 7 | 0 | -14 | 15
Cc1cc2c(s1)c1cnn(Cc3c(Cl)ccc(C)c3F)c(=O)c1n2C | 3 | 7 | 0 | -2 | 5
COc1ccc(/C=C/C(=O)N2c3ccccc3Sc3ccc(C(F)(F)F)cc32)cc1 | -8 | 13 | 0 | -40* | 34*
CCCc1nc2ccccc2n1CC(O)COc1ccc(NC(C)=O)cc1 (stereo not drawn) | -4 | 3 | 0 | -34* | 7
O=C(/C=C/c1ccco1)Nc1ccc(-c2nc3ccccc3[nH]2)cc1 | -6 | 1 | 0 | -30 | -5
C=CCC1S/C(=N/N=C/c2cccs2)NC1=O (stereo not drawn) | -6 | -1 | -1 | -13 | 8
COc1ccc(NC(=O)CCS(=O)(=O)c2ccc(Br)s2)cc1 | -4 | 0 | -1 | -37* | 4
Cc1ccc(C(OCC(O)CNCc2ccc(F)cc2)c2ccccc2)cc1 (stereo not drawn) | 31* | 67* | 2 | 4 | 1
Cc1cccc(NC(=O)Cn2c(=O)n(CCCCCC(=O)NCc3ccccc3)c(=O)c3sccc32)c1 | -1 | 3 | -1 | -9 | -4
CCOC(=O)c1cccc(NC(=O)C2CCCN(S(=O)(=O)c3cc(Br)cc4c3N(C(=O)CC)CC4)C2)c1 (stereo not drawn) | -1 | -2 | 0 | -11 | 4
Cc1nn(C(C)(C)C)c(OC(=O)C(C)(C)C)c1Sc1ccccc1 | 8 | 3 | 0 | 20 | 19
O=C(CN1CCN(S(=O)(=O)N2CCOCC2)CC1)Nc1ccc(Cl)c(Cl)c1 | -8 | 14 | 1 | -49* | -6
CN1C(=O)c2ccc(C(=O)NCc3ccc4c(c3)OCO4)cc2C1=O | -3 | 0 | 0 | -34* | 1
Cc1nn(C(=O)c2c(F)cccc2F)c(C)c1S(=O)(=O)N1CCCCCC1 | -4 | 4 | 0 | -63* | 1
Cc1ccc(S(=O)(=O)c2nnn3c2nc(NCc2cccs2)c2sccc23)cc1C | -8 | 2 | 1 | -59* | -14
CCCOC(=O)CSc1nnc(-c2ccccc2)o1 | -6 | 0 | 0 | 3 | 29
CCN(CC)C(=O)Cn1cc(C(=O)C(=O)NCCc2ccccc2)c2ccccc21 | 0 | 1 | -1 | -3 | -7
CCC(CC)C(=O)Nc1c2c(nn1-c1ccc(OC)cc1)CS(=O)(=O)C2 | 3 | 1 | 0 | -5 | 3
Cc1ccc2c(c1)C(c1ccncc1)=NNC(c1ccccc1)=N2 | 4 | 3 | 0 | -20 | -5
CC(=O)Nc1ccc(S(=O)(=O)NCCc2csc3nc(-c4ccc(Cl)cc4)nn23)cc1 | 1 | 3 | 1 | . | -2
O=C1c2cc(F)ccc2OC2(CCNCC2)C12CC(c1ccccc1)=NO2 (stereo not drawn) | -3 | 43* | 2 | -13 | -8
